Data taken from PubChem BioAssay AID488864 (Broad Institute, 2010).
Measured potencies and affinities stand elsewhere. Values without a mark were called inactive.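 The calls were made as follows: active = ATP signal reduced by compound, with fitted active dose under ten times the top valid tested dose; inactive = the rest, compounds that increase ATP levels included.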

Test: INS-1E beta-cell viability without cytokines, dose response, cytotoxicity control for beta-cell cytokine protection project, CellTiter-Glo luminescence, dry powder (AID 488864)
Details: INS-1E rat beta cells, 48 h, no cytokines; series mostly up to 26 µM; activity change, negative = ATP decrease: at the top concentration

Row | SMILES | activity change, negative = ATP decrease
1 | COc1ccc(S(=O)(=O)N(C)C[C@@H]2Oc3c(NC(=O)C4CC4)cccc3C(=O)N([C@@H](C)CO)C[C@H]2C)cc1 | 1.69% [at 23.5 µM]
2 | C[C@@H]1CN([C@@H](C)CO)C(=O)c2cccc(NC(=O)Nc3cccc4ccccc34)c2O[C@H]1CN(C)S(=O)(=O)c1cccs1 | 8.1%
3 | COc1ccc(S(=O)(=O)N(C)C[C@@H]2Oc3c(NC(=O)Nc4ccccc4)cccc3C(=O)N([C@@H](C)CO)C[C@H]2C)cc1 | 2.87%
4 | C[C@@H]1CN([C@@H](C)CO)C(=O)c2cccc(NC(=O)Nc3cccc4ccccc34)c2O[C@H]1CN(C)S(=O)(=O)c1ccccc1 | 6.66%
5 | C[C@@H]1CN([C@@H](C)CO)C(=O)c2cccc(NC(=O)Nc3ccccc3)c2O[C@H]1CN(C)S(=O)(=O)c1ccc(F)cc1 | -0.503%
6 | COc1ccc(S(=O)(=O)N(C)C[C@@H]2Oc3c(NC(=O)c4cccc5ccccc45)cccc3C(=O)N([C@@H](C)CO)C[C@H]2C)cc1 | 4.48%
7 | COc1ccc(S(=O)(=O)N(C)C[C@@H]2Oc3c(NC(=O)Nc4cccc5ccccc45)cccc3C(=O)N([C@@H](C)CO)C[C@H]2C)cc1F | 12%
8 | C[C@@H]1CN([C@@H](C)CO)C(=O)c2cccc(NC(=O)Nc3cccc4ccccc34)c2O[C@H]1CN(C)S(=O)(=O)c1ccccc1F | 6.08%
9 | COc1ccc(S(=O)(=O)N(C)C[C@H]2Oc3c(NC(=O)Nc4cccc5ccccc45)cccc3C(=O)N([C@H](C)CO)C[C@@H]2C)cc1 | 2.53%
10 | C[C@@H]1CN([C@@H](C)CO)C(=O)c2cccc(NC(=O)Nc3cccc4ccccc34)c2O[C@H]1CN(C)C(=O)Nc1ccc2c(c1)OCO2 | -3.25%
